Screening results (PubChem)
AmpC inh detg = qHTS Inhibitors of AmpC Beta-Lactamase (assay with detergent); Potency, µM (titrated, usually from 114 µM), most hits filed as inhibitors; AmpC hydrolysis of nitrocefin, absorbance 480 nm, 0.01% Triton; 370,000 tested, 0.041% active; P00811; note: nearly all actives have a fitted effect of over 25% in size
Target sequence (P00811 whole entry, looked up): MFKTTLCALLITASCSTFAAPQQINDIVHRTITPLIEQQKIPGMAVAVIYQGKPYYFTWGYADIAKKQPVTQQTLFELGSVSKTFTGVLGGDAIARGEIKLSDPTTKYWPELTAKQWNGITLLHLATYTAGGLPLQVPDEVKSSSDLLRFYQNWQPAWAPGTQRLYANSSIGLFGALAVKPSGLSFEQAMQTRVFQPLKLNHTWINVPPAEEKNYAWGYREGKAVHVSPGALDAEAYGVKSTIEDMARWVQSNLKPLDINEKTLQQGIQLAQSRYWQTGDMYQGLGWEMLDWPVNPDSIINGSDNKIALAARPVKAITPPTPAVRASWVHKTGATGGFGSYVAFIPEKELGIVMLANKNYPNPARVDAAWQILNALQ
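AmpC (5.3 nM in the dispensed reagent) in 20 mM phosphate pH 7.0 with 0.01% (detergent screen) or 0.0001% Triton X-100 was preincubated with compounds for 15 min at room temperature. Nitrocefin was then added from an 800 uM solution, and hydrolysis was followed at 480 nm.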
HCMV inh = qHTS Assay for inhibitors of the human cytomegalovirus (HCMV); 410,000 tested, 4.5% active; HFF cells, HCMV-luciferase reporter, 72 h; hits give low values; activity change, negative = inhibition, % at 57.5 µM; in the data active = activity change below about -60%; inconclusive = no clear call, values can overlap the other calls; inactive = above about -39%
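After 16 h attachment at 37C, HFF cells received test compound and HCMV-luciferase (1 PFU/cell); reporter luminescence read 72 h later, data normalized against buffer-only and known inhibitor Salinomycin.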
AmpC inh no detg = qHTS Inhibitors of AmpC Beta-Lactamase (assay without detergent); P00811; AmpC nitrocefin hydrolysis, absorbance 480 nm, 0.0001% Triton; Potency, µM (doses to about 57.1 µM), usual class: inhibitors; 330,000 tested, 0.52% active; note: nearly all actives have a fitted effect of over 20% in size
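AmpC (5.3 nM in the dispensed reagent) in 20 mM phosphate pH 7.0 with 0.01% (detergent screen) or 0.0001% Triton X-100 was preincubated with compounds for 15 min at room temperature. Nitrocefin was then added from an 800 uM solution, and hydrolysis was followed at 480 nm.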
HCV inh = qHTS Assay for Inhibitors of Hepatitis C Virus (HCV). Huh7.5.1 HCVcc-Cre infection, luciferase reporter, 44 h. Potency, µM (titrated, usually from 41.8 µM), actives largely listed as inhibitors. 340,000 tested, 3.4% active. AID 651820, 2012
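Reporter virus HCVcc-Cre (~0.5 moi) infects cells exposed to compound; seeding density 1,000 cells/well with 4 h settling beforehand. Luminescence, 15 sec read, taken 44 h post-infection following a 15 min RT substrate incubation.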
FMDV inh = High Throughput Screening for Foot and Mouth Disease Virus Antivirals. Potency, µM (top dose mostly 57.9 µM), most hits filed as inhibitors. AID 1159524, 2015. FMDV antiviral cell-based qHTS. 410,000 tested, 1.2% active; calls by dose curve; tested in HEK293T cells; note: read-out not given here; nearly all actives have a fitted effect of over 45% in size
Numbers stand for hits; 0 = inactive; ? = inconclusive; - = not tested or not shown; ! = a repeat was not active; [ ] = remark or other dose. An excerpt weighted towards active compounds, which were near 7.3% of everything screened. Unless noted, calls come from the whole dose curve; as a rule, active = well fitted curve in the direction sought with a large enough effect; inconclusive = small, poorly fitted or top-dose-only effect, or another doubt; inactive = no such curve, though single readings can be large; an effect the other way counts as inactive or inconclusive.

SMILES	AmpC inh detg	HCMV inh	AmpC inh no detg	HCV inh	FMDV inh
COc1ccc(Nc2nc(-c3cccc([N+](=O)[O-])c3)nc3ccccc23)c(OC)c1	0	0	0	0	0
CCOC(=O)c1c(N)sc2c(NC(C)=O)cccc12	0	0	0	18µM	0
CCC1(C2CCN(C(=O)c3ccc(C)cc3C)CC2)NC(=O)N(CCc2scnc2C)C1=O (stereo unspecified)	-	-	-	-	0
NS(=O)(=O)c1ccc(CCNc2ncnc3c2c(-c2ccccc2)cn3-c2ccc(F)cc2)cc1	0	0	4.5µM	11µM	16µM
CC(=O)c1ccccc1NC(=O)c1ccc(N2CCCC2=O)cc1	0	0	0	13µM	0
Cc1ccc(OCCNC(=O)c2cc(C3CC3)nc3c2cnn3C(C)C)cc1	0	0	0	13µM	0
O=C(Nc1ccncc1)Nc1ccc(Br)cc1Cl	?	?	7.9µM	0	0
Cc1nn(C(=O)c2ccccc2)c(C)c1Sc1ccc(Cl)cc1	0	-74	-	-	28µM
CCCCn1nnnc1C1(C)CCC(=O)N1CC1CCCCC1 (stereo unspecified)	-	0	-	-	0
Clc1ccc2c(N/N=C/c3cccnc3)ccnc2c1	0	?	0	0	0
CN(C)c1ccc(NC(=O)Nc2ccc3c(c2)c(=O)n(C)n3Cc2ccc(Cl)cc2)cc1	-	-88	-	-	0
Cc1ccc2nc(-c3ccccn3)c(NC3CCCC3)n2c1	0	-65.7	0	?	0
COc1cc2c(cc1OC)[N+]([O-])=C(c1ccccc1)C2=O	-	0	-	-	-
O=C(CCN1C(=O)S/C(=C\c2cccs2)C1=O)NC1=NCCS1	0	?	22.4µM	0	0
CCc1cnc2c(c1SCC(=O)c1ccc(OC)cc1)c(=O)n(C)c(=O)n2C	0	0	-	-	28.2µM
Cc1c(Cl)cccc1NC(=O)COC(=O)c1c2c(nc3ccccc13)CCN(Cc1ccccc1)C2	0	0	0	?	?
Cc1cc(=O)[nH]c(N/N=C/c2ccccn2)n1	0	-100	0	1µM	0
CCOC(=O)c1c(NC(=O)CSc2nnc(-c3ccccc3C)n2C)sc(C(C)=O)c1C	0	0	0	10µM	?
Cn1nnnc1Sc1ncnc2scc(-c3ccc(Br)cc3)c12	-	-98.0	0	-	17.8µM
COc1cc(S(=O)(=O)N(CCc2ccccc2)Cc2cccs2)ccc1-n1cnnn1	0	0	0	0	-
COc1ccc2nc(NC(=O)CSCc3c(C)noc3C)sc2c1	?	0	25µM	?	0
CCOc1ccc(-c2csc(/C(C#N)=C\c3ccc(O)c([N+](=O)[O-])c3)n2)cc1	0	0	0	?	22.4µM
Fc1cccc(-c2cc3cnc(Nc4cccc(C(F)(F)F)c4)cc3[nH]2)c1	-	0	-	-	-
CC(=O)[C@H]1CC[C@H]2[C@@H]3CC=C4C[C@@H](O)CC[C@]4(C)[C@H]3CC[C@]12C	?	0	0	0	?
CCCOc1ccc(C(=O)NNC(=S)NC(=O)c2ccccc2)cc1	0	-86	0	?	?
SMILES	AmpC inh detg	HCMV inh	AmpC inh no detg	HCV inh	FMDV inh
C[C@@H]1CN([C@@H](C)CO)C(=O)CCCn2cc(nn2)CO[C@H]1CN(C)C(=O)c1ccncc1	-	0	-	-	-
C(=N\Nc1nc2ccccc2[nH]1)/c1ccccn1	?	-100	0	0	10µM
Cc1ccc(NC(=O)Cn2c(=O)c(C)nc3ccccc32)cc1	0	0	0[2.29 µM]	0	0
Cc1csc2c(N3CCN(C(=O)Nc4ccccc4)CC3)ncnc12	0	?	0	?	22µM
COCCn1c(C)cc(C(=O)CSc2cc(C)c3ccccc3n2)c1C	?	?	0	?	0
CCC(=O)c1cc2c(cc1NC(=O)C(C)C)OCCO2	?	0	0	6.3µM	0
Cc1nc(NC(=O)c2ccccc2)sc1-c1cc(C(=O)N2CCOCC2)nn1Cc1ccccc1	-	0	-	-	0
O=C(NCc1cccs1)c1nn(-c2ccccc2Cl)nc1CO	0	0	-	-	0
Cc1ccc2nc(C(F)(F)F)c(C#N)c(N)c2c1	0	-106.8	0	25.1µM	0
Cc1occc1-c1nnc(SCC(=O)Nc2nc(C(C)(C)C)cs2)o1	0	-69.4	0	?	0
COc1cccc(CNS(=O)(=O)c2cc(Br)ccc2Br)c1OC	-	0	-	-	-
Cc1ccc2c(c1)sc[n+]2Cc1ccccc1	0	0	0	10µM	0
CCCNC(=O)c1nnsc1S(=O)(=O)c1ccc(Cl)cc1	0	-99	0	6.3µM	32µM
CCOc1ccccc1NC(=O)c1ccc(C(=O)Nc2ccccc2OCC)nc1	0	-64	0	0	0
COc1cc(CC2COC(=O)C2(O)Cc2ccc(O)c(OC)c2)ccc1O (stereo unspecified)	0	?	0	?	?
Cc1cc(OCC(=O)Nc2ccncc2)cc(C)c1Cl	0	-64	0	13µM	0
Cc1cccc(N=C2NN=C(c3ccc4c(c3)OCCO4)CS2)c1	0	0	0	0	0
Cc1ccc(C(C[N+](=O)[O-])c2c(N)n(C)c(=O)n(C)c2=O)cc1 (stereo unspecified)	0	0	0	0	0
Cc1cccc(N=C2NN=C(c3c(C)[nH]c4ccccc34)CS2)c1	0	-98.9	0	?	?
Cc1ccc(C)c(NC(=O)C2CCN(c3cc(C)nc4c(-c5ccc(Cl)cc5)c(C)nn34)CC2)c1	0	0	-	-	0
Cc1nnc(SCC(=O)NN2C(=O)NC3(CCCCC3)C2=O)s1	0	-62	0	0	0
CC(C)[C@@H]1CN=C(N)N1C[C@@H]1CCCN1C[C@H](C)N1C[C@@H](Cc2ccccc2)N(CCc2ccc(Cl)c(Cl)c2)C1=N	-	-	0	0.562µM	0
Cc1cccc(C(=O)N(Cc2nc3ccccc3c(=O)[nH]2)C2CCCC2)c1	0	0	0	0	0
Cc1cc(NC(=O)c2ccc([N+](=O)[O-])cc2Cl)ccc1NC(=O)c1ccco1	?	0	0	7.9µM	0
COc1ccc(CSC2=CS(=O)(=O)c3ccccc3N2)cc1	?	-62	0[2.29 µM]	0	0
CNC(=O)c1cc(C(=O)c2ccc(Cl)cc2)c(Br)[nH]1	0	0	0	0	0
O=C(CSc1nc2ccc(Nc3nc(N4CCOCC4)nc(N4CCOCC4)n3)cc2s1)Nc1ccccc1Cl	0	-	0	?	0
COc1ccc(C(=O)N(C)c2ccccc2C(=O)NCCc2ccccc2)cc1	0	-97	0	?	0
